Experimental data taken from PubChem BioAssay (EPA / NIEHS).
Activity calls are given as the source filed them. The calls were made as follows: active = hit-call score of the fitted dose curve at least 0.9, where 1 is the maximum; inactive = score below 0.9.

Legend:
[1] = read-out: Matrix Metallopeptidase 1 (MMP1), MMP1 (gene 4312); experiment: BSK_hDFCGF_MMP1: BioMAP Diversity Plus: hDFCGF Assay for Matrix Metallopeptidase 1 (MMP1) Biomarker Activity (AID 2283064); conditions: primary human foreskin fibroblasts; actives raise or lower the signal
Method in brief: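 Human foreskin fibroblasts exposed to chemical for 24 h; MMP1 detected by ELISA, with DMSO as baseline for bidirectional fitting.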

[2] = read-out: Vascular cell adhesion molecule 1 (VCAM1), VCAM1 (gene 7412); experiment: BSK_hDFCGF_VCAM1: BioMAP Diversity Plus: hDFCGF Assay for Vascular cell adhesion molecule 1 (VCAM1) Biomarker Activity (AID 2283065); conditions: primary human foreskin fibroblasts; actives raise or lower the signal;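 as to AC50: VCAM-1 protein level quantified by ELISA after 24 h chemical exposure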
Method in brief: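 Cells are dosed, cultured for 24 h, then VCAM-1 is quantified by ELISA; signal increases and decreases are both fitted relative to DMSO.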

[3] = read-out: Plasminogen activator inhibitor-1 (PAI1), SERPINE1 (gene 5054); experiment: BSK_hDFCGF_PAI1: BioMAP Diversity Plus: hDFCGF Assay for Plasminogen activator inhibitor-1 (PAI1) Biomarker Activity (AID 2283066); conditions: primary human foreskin fibroblasts; actives raise or lower the signal
Method in brief: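 Fibroblasts from human foreskin were treated with test chemical. After 24 h, PAI-1 was measured by ELISA. Activity was fitted in both directions relative to DMSO.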

[4] = read-out: Intercellular Adhesion Molecule 1 (ICAM1), ICAM1 (gene 3383); experiment: BSK_KF3CT_ICAM1: BioMAP Diversity Plus: KF3CT Assay for Intercellular Adhesion Molecule 1 (ICAM1) Biomarker Activity (AID 2283067); conditions: primary human keratinocytes with fibroblasts; actives raise or lower the signal
Method in brief: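 Dose the keratinocyte/fibroblast co-culture, wait 24 h, measure ICAM-1 by ELISA, then fit increases or decreases against DMSO. Cytotoxicity is checked in parallel cultures by SRB total-protein staining.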

[5] = read-out: Interferon-gamma inducible Protein 10 (IP10), CXCL10 (gene 3627); experiment: BSK_KF3CT_IP10: BioMAP Diversity Plus: KF3CT Assay for Interferon-gamma inducible Protein 10 (IP10) Biomarker Activity (AID 2283068); conditions: primary human keratinocytes with fibroblasts; actives raise or lower the signal
Method in brief: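 In a primary skin co-culture of keratinocytes and fibroblasts, IP-10 is quantified by ELISA at 24 h after dosing. SRB staining of parallel wells monitors overt toxicity. Curves are fitted both directions against DMSO.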

[6] = BSK_KF3CT_SRB: Viability Assessment in the BioMAP Diversity Plus: KF3CT Assay (AID 2283069); conditions: primary human keratinocytes with fibroblasts;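 also: fitted for both signal gain and loss against DMSO baseline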
Method in brief: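 Overt cytotoxicity is assessed as total protein by sulforhodamine B staining in parallel human skin co-cultures at 24 h after dosing. DMSO serves as negative control and baseline.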

[7] = read-out: Interleukin-1 alpha (IL1a), IL1A (gene 3552); experiment: BSK_KF3CT_IL1a: BioMAP Diversity Plus: KF3CT Assay for Interleukin-1 alpha (IL1a) Biomarker Activity (AID 2283070); conditions: primary human keratinocytes with fibroblasts; actives raise or lower the signal
Method in brief: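 Readout is IL-1a level by ELISA, compared bidirectionally with DMSO as baseline. Cells: human keratinocytes co-cultured with foreskin fibroblasts, harvested 24 h post-dose.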

[8] = read-out: Transforming growth factor beta 1 (TGFb1), TGFB1 (gene 7040); experiment: BSK_KF3CT_TGFb1: BioMAP Diversity Plus: KF3CT Assay for Transforming growth factor beta 1 (TGFb1) Biomarker Activity (AID 2283072); conditions: primary human keratinocytes with fibroblasts; actives raise or lower the signal
Method in brief: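 KF3CT co-culture (keratinocytes + fibroblasts), 24 h exposure → TGF-b1 ELISA → bidirectional fit, DMSO = baseline. Parallel SRB total-protein staining (0.1% SRB, 10% TCA fixation, 560 nm) for cytotoxicity.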

[9] = read-out: C-C motif chemokine 2 (Homo sapiens) (UniProt P13500); experiment: BSK_KF3CT_MCP1: BioMAP Diversity Plus: KF3CT Assay for Monocyte Chemoattractant Protein 1 (MCP1/CCL2) Biomarker Activity (AID 2283073); conditions: primary human keratinocytes with fibroblasts; actives raise or lower the signal
Method in brief: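 Keratinocytes and foreskin fibroblasts were co-cultured, dosed with chemical, and sampled 24 h later. MCP-1 was quantified by ELISA, and the endpoint was analyzed with bidirectional fitting using DMSO as negative control.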

[10] = read-out: Matrix Metallopeptidase 9 (MMP9), MMP9 (gene 4318); experiment: BSK_KF3CT_MMP9: BioMAP Diversity Plus: KF3CT Assay for Matrix Metallopeptidase 9 (MMP9) Biomarker Activity (AID 2283074); conditions: primary human keratinocytes with fibroblasts; actives raise or lower the signal;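 as to AC50: MMP9 protein level quantified by ELISA in the co-culture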
Method in brief: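 Values come from bidirectional fitting relative to DMSO of MMP-9 levels, which were measured by ELISA. Measurements were taken 24 h after chemical dosing of a keratinocyte and foreskin fibroblast co-culture.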

[11] = read-out: urokinase plasminogen activator (uPA), PLAU (gene 5328); experiment: BSK_KF3CT_uPA: BioMAP Diversity Plus: KF3CT Assay for urokinase plasminogen activator (uPA) Biomarker Activity (AID 2283075); conditions: primary human keratinocytes with fibroblasts; actives raise or lower the signal
Method in brief: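 Values derive from bidirectional fitting against DMSO controls. Keratinocyte/foreskin fibroblast co-cultures received chemical; 24 h later uPA was detected by ELISA, with SRB total-protein staining in parallel wells for overt cytotoxicity.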

CD40, CD40 (gene 958) = experiment: BSK_LPS_CD40: BioMAP Diversity Plus: LPS Assay for CD40 Biomarker Activity (AID 2283076); conditions: primary human HUVEC with PBMC; actives raise or lower the signal
Method in brief: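 CD40 signal, measured by ELISA, is fitted in both directions relative to DMSO vehicle. The system is an LPS-driven human vascular primary co-culture of endothelial cells and PBMC, sampled 24 h after compound addition.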

[12] = read-out: E-selectin (Homo sapiens) (UniProt P16581); experiment: BSK_LPS_Eselectin: BioMAP Diversity Plus: LPS Assay for Eselectin Biomarker Activity (AID 2283077); conditions: primary human HUVEC with PBMC; actives raise or lower the signal
Method in brief: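 Signal of E-selectin, detected by ELISA, served as the endpoint; cells were umbilical vein endothelium with PBMC, read 24 h after treatment. DMSO defined baseline, and both increases and decreases were fitted.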

[13] = read-out: Interleukin-8 (IL8), CXCL8 (gene 3576); experiment: BSK_LPS_IL8: BioMAP Diversity Plus: LPS Assay for Interleukin-8 (IL8) Biomarker Activity (AID 2283078); conditions: primary human HUVEC with PBMC; actives raise or lower the signal
Method in brief: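 Endothelial cells and PBMC from human donors are co-cultured, treated with chemicals and LPS, then assayed for IL-8 by ELISA after 24 h. Parallel SRB staining (0.1% SRB after 10% TCA fixation, 560 nm) flags cytotoxicity.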

[14] = BSK_LPS_SRB: Viability Assessment in the BioMAP Diversity Plus: LPS Assay (AID 2283079); conditions: primary human HUVEC with PBMC;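 also: total protein by sulforhodamine B absorbance as a cytotoxicity measure; measured one day after compound addition; fitted in both directions against DMSO so loss or gain of signal counts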
Method in brief: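 Overt cytotoxicity was gauged by sulforhodamine B total-protein staining in a primary human vascular endothelial and mononuclear cell co-culture 24 h post-dosing. Activity was fitted in both directions relative to DMSO.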

[15] = read-out: Interleukin-1 alpha (IL1a), IL1A (gene 3552); experiment: BSK_LPS_IL1a: BioMAP Diversity Plus: LPS Assay for Interleukin-1 alpha (IL1a) Biomarker Activity (AID 2283080); conditions: primary human HUVEC with PBMC; actives raise or lower the signal
Method in brief: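 Measured: IL-1 alpha via ELISA at 24 h in LPS-activated human umbilical vein endothelium–PBMC co-culture. Baseline: DMSO, bidirectional fitting.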

[16] = read-out: Monocyte Chemoattractant Protein-1 (MCP1), CCL2 (gene 6347); experiment: BSK_LPS_MCP1: BioMAP Diversity Plus: LPS Assay for Monocyte Chemoattractant Protein-1 (MCP1) Biomarker Activity (AID 2283081); conditions: primary human HUVEC with PBMC; actives raise or lower the signal;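 as to AC50: secreted MCP-1 protein quantified by ELISA in culture supernatant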
Method in brief: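 LPS-stimulated HUVEC/PBMC co-culture; chemical, 24 h; MCP-1 by ELISA; bidirectional fit vs DMSO; cytotoxicity via SRB (0.1% stain, 10% TCA fix, 560 nm) in parallel wells.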

[17] = BSK_LPS_PGE2: BioMAP Diversity Plus: LPS Assay for Prostaglandin E2 (PGE2) Biomarker Activity (AID 2283082); conditions: primary human HUVEC with PBMC; actives raise or lower the signal;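 as to AC50: secreted prostaglandin E2 measured by ELISA in LPS-stimulated co-culture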
Method in brief: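 Compounds were added to the LPS co-culture of endothelium and PBMC, and PGE2 was measured by ELISA after 24 h. Responses in either direction were fitted with DMSO as baseline.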

[18] = read-out: Macrophage colony-stimulating factor (MCSF), CSF1 (gene 1435); experiment: BSK_LPS_MCSF: BioMAP Diversity Plus: LPS Assay for Macrophage colony-stimulating factor (MCSF) Biomarker Activity (AID 2283083); conditions: primary human HUVEC with PBMC; actives raise or lower the signal
Method in brief: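 Compound is added to a human vascular primary co-culture of umbilical vein endothelium and blood mononuclear cells. After 24 h, M-CSF is quantified by ELISA. Signal changes are fitted in both directions against DMSO.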

[19] = read-out: TIMP metallopeptidase inhibitor 2 (TIMP2), TIMP2 (gene 7077); experiment: BSK_KF3CT_TIMP2: BioMAP Diversity Plus: KF3CT Assay for TIMP metallopeptidase inhibitor 2 (TIMP2) Biomarker Activity (AID 2283071); conditions: primary human keratinocytes with fibroblasts; actives raise or lower the signal
Method in brief: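 Chemicals were dosed onto human skin primary co-cultures of keratinocytes and foreskin fibroblasts, and TIMP-2 was measured by ELISA after 24 hours. Activity in either direction was fitted relative to DMSO.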

Measured: AC50

Sequence of E-selectin (Homo sapiens) (P16581 whole entry, looked up): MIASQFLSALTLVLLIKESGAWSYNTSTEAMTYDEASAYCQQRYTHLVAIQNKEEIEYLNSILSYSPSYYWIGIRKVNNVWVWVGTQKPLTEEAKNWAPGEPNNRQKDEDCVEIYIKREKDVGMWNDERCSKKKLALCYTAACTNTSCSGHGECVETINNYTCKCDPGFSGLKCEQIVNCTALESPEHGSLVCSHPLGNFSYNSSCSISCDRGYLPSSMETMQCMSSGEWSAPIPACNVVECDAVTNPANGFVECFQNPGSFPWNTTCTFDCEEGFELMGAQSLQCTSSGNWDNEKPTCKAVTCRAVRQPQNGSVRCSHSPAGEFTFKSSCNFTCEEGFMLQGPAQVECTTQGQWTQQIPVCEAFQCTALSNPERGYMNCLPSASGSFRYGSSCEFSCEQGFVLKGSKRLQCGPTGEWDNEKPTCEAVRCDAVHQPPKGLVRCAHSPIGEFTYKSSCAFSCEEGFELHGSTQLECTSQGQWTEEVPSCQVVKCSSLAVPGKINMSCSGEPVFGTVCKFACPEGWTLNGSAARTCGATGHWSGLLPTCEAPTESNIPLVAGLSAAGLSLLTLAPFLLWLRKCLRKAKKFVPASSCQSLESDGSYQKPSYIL

O=C=NCCCCCCN=C=O
not listed: [19]
inactive: all other assays above

COc1ccc2cc(S(=O)(=O)N[C@H](CC(=O)N[C@H](Cc3ccc(CN4[C@H](C)CCC[C@@H]4C)cc3)C(=O)N(C)C(C)C)c3ccc4c(c3)OCO4)ccc2c1
inactive: [4] | [7] | [8] | [9] | [11]
active: [1] 31.5 µM | [2] 32.1 µM | [3] 26 µM | [5] 29.3 µM | [6] 31.7 µM | [19] 27.6 µM | [10] 32.8 µM | CD40, CD40 (gene 958) 11.6 µM | [12] 31.3 µM | [13] 5.7 µM | [14] 15.5 µM | [15] 14.5 µM | [16] 23.1 µM | [17] 31.1 µM | [18] 19.1 µM

Cc1cc2c(cc1C(F)(F)F)N(C(=O)Nc1ccc(Oc3cccnc3C)nc1)CC2
active: [5] 29.9 µM | [6] 26.4 µM | [7] 15.5 µM | [19] 23.8 µM | [8] 23.6 µM | [10] 29.8 µM | [11] 29.2 µM | CD40, CD40 (gene 958) 12.1 µM | [13] 2.7 µM | [15] 3.65 µM | [18] 26.8 µM
inactive: [1] | [2] | [3] | [4] | [9] | [12] | [14] | [16] | [17]
